# Screening results deposited in PubChem by The Scripps Research Institute Molecular Screening Center.
# Rows were chosen to be rich in hits. Some 3.5% of all compounds tested hit in one or more screens of this group.
# MITF inh: human MITF inhibition, primary screen; O75030; AlphaScreen MITF homodimerization, bead proximity signal; inhibition, % at 2.6 µM; AID 1259374; 0.91% of 650,000 active; in the data active = inhibition above about 50%
# GPR151 activ: human GPR151 activation. PathHunter beta-arrestin GPR151 cells, luminescence. activation, % at 11.2 µM. 1% of 650,000 active; in the data active = activation above about 4.9%
# FBW7 act: activators of human E3 ligase FBW7; normalized activity (activation), % at 26.1 µM; 0.13% of 650,000 active; AID 1259310; Q969H0; AlphaScreen FBW7–phospho-cyclin E peptide binding, activator screen; in the data active = normalized activity above about 1.9%;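 note: purified mutant Fbw7 with reduced substrate affinity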
# TEAD-YAP block: TEAD-YAP interaction inhibition. inhibition, % at 9.12 µM. 1.4% of 640,000 active. AID 1259422. HEK-TIYL cells, TEAD-Gal4/YAP UAS-luciferase luminescence; in the data active = inhibition above about 32%
# Hits are given with their value; i = inactive.
SMILES,MITF inh,GPR151 activ,FBW7 act,TEAD-YAP block
O=C(c1ccc2c(c1)OCCO2)C1CCN(C(=O)c2c(F)cccc2F)CC1,i,i,i,i
CCOc1ccc(-c2[nH]nc3c2C(c2cccs2)C(C#N)=C(N)O3)c(OCC)c1 (stereo not given),i,i,i,i
COc1ccccc1C(=O)N1CCN(Cc2ccccc2[N+](=O)[O-])CC1,i,i,i,i
C/C(=N\NC(=O)c1ccc(O)c(O)c1)c1ccc(Br)c([N+](=O)[O-])c1,i,i,i,31.9
Cc1ccc2nsnc2c1S(=O)(=O)Nc1ccc(I)cc1,i,i,i,55
CCOc1ccc2nc(N3CCC(C(=O)Nc4cccc(C(C)=O)c4)CC3)sc2c1,i,i,i,69
CC(=O)Nc1ccc(Nc2nc(Nc3ccc(N4CCOCC4)cc3)nc3c2ncn3C(C)C)cc1,i,i,i,i
CCOc1ccc(NC(=O)c2ccc(F)c(S(=O)(=O)N(CC)CC)c2)cc1,i,i,i,37
CCCc1ccc(/C=C/c2ccccc2)nc1,i,i,i,34
Cc1ccc(OCCN2CCOCC2)cc1C,i,i,i,i
COc1ccc(C(=O)Nc2cnc(NC(=O)c3ccccc3)cc2C)cc1,i,i,i,45.0
CCc1ccc(-c2nc(CSCC(=O)N3CCN(CC)CC3)c(C)o2)cc1,i,i,i,37
COc1cccc(/C=N/NC(=O)c2ccc(C(C)(C)C)cc2)c1O,i,i,i,39
CCCCOc1ccc(CO)cc1OC,i,i,2.1,i
COC(=O)c1ccc(NC(=O)CSc2nnc(-c3ccc(C)cc3)n2N)cc1,i,i,i,i
O=C(/C=C/C(=O)OCC(F)(F)C(F)F)Nc1ccc(Cl)cc1,i,i,i,i
CC1(c2ccccc2NC(=O)c2ccccc2)CC1,i,i,i,i
CCCCC(=O)Nc1ccc(-c2nc3cccnc3s2)cc1,i,i,i,i
COc1cc(CN2CCCCCC2)cc(OC)c1,i,i,i,i
CC(C)(C)C(=O)Nc1cccc(-c2nc3ncccc3o2)c1,i,i,i,i
COCCCN1C(=O)c2[nH]nc(-c3ccccc3O)c2C1c1ccc(C)cc1 (stereo not given),i,i,i,42.6
Oc1ccccc1N1CCN(c2ncnc3sccc23)CC1,i,i,i,56
CC1=NN(c2cccc(C(=O)O)c2)C(=O)/C1=C\c1ccco1,65,i,i,i
Cc1cccc(N=c2oc3ccccc3cc2-c2nc3ccccc3[nH]2)c1,i,i,i,47
CCOc1ccc(CN2CCN(C(=O)c3ccccc3F)CC2)cc1,i,i,i,40.1
SMILES,MITF inh,GPR151 activ,FBW7 act,TEAD-YAP block
C/C(=N/NC(=O)c1ccc(O)c(O)c1)c1ccc(C)cc1,i,i,i,i
COc1cccc(-n2nc(C(=O)NCCc3ccc(OC)c(OC)c3)c3ccccc3c2=O)c1,i,i,i,36
O=C1CCCN1CCCNc1cc(N2CCOCC2)ncn1,i,i,i,i
CN(C)c1ccc(/C=C2\Oc3c(ccc(O)c3O)C2=O)cc1,55,i,i,i
COc1ccc(C=NC23CN4CN(CN(C4)C2)C3)cc1OC,i,i,i,i
O=C(COc1ccccc1-c1ccccc1)N/N=C/c1cccnc1,i,i,i,47.3
CN(Cc1cccc(OC2CCN(C(=O)c3n[nH]c4c3CCC4)CC2)c1)Cc1ccon1,i,i,i,i
COc1ccc(OC)c(NC(=O)CNC(=O)c2nn(-c3ccc(OC)c(OC)c3)c(=O)c3ccccc23)c1,i,i,i,39
CC(=O)OC(OC(C)=O)C12C=CC(O1)C1C(=O)N(c3ccc(Cl)cc3Cl)C(=O)C12 (stereo not given),i,i,i,i
Cc1c(C(=O)NCCN2CCN(C)CC2)oc2ccc3c(c12)C(=O)CC1(CCCCC1)O3,i,i,i,i
COc1cc(-c2cc(C(F)(F)F)n3ncc(C(=O)Nc4ccc(C)c(C)c4)c3n2)cc(OC)c1OC,i,i,i,i
CSc1ncc(Cl)c(C(=O)Nc2ccc(S(=O)(=O)N3CCCCCC3)cc2)n1,i,i,i,i
O=C(Nc1cccc(C(F)(F)F)c1)NC1(C(F)(F)F)Oc2ccc(Cl)cc2O1 (stereo not given),i,i,i,i
COc1ccc(C(=O)Nc2cc(C)c(C)s2)cc1,i,i,i,33.6
CCOc1ccc(NC(=O)c2sc3ncn(CC(=O)N4CCCCC4)c(=O)c3c2C)cc1,i,i,i,i
O=C(Nc1ccc2c(c1)oc1ccccc12)c1cc([N+](=O)[O-])ccc1Br,i,i,i,33
O=C(NCCc1ccccc1)c1ccc(OC2CCN(C(=O)c3cnsn3)CC2)cc1,i,i,i,i
O=C1CCCN1CCn1cnc2c(Nc3ccc(N4CCOCC4)cc3)nc(N3CCN(c4ccccn4)CC3)nc21,i,i,i,i
